This note sets out measurements from PubChem BioAssay AID463173 (ICCB-Longwood Screening Facility, Harvard Medical School, 2010).

Screen size: about 52,000 compounds; about 4,300 (8.3%) were called active. The list comes from a sample in which actives are over-represented; it also holds similar structures and randomly drawn compounds. Values without a mark were called inactive. Rule as the data show it: active = survival mostly below about 52% (no sharp cut-off); inactive = mostly above about 56%.

For the assay, the system named is DeltatarO mutant. Description: S. aureus survival, RN4220 and DeltatarO strains – OD600, teichoic acid synthesis inhibitors, primary screen (AID 463173). The following applies: S. aureus RN4220 wild type/DeltatarO growth, OD600, 18 h, active compounds read low, screened at 18.75 µg/mL (by protocol).
In the case of `Cc1ccc(Cn2c(CNC(=O)c3ccc(Cl)c([N+](=O)[O-])c3)nc3cccnc32)cc1`, the survival is 88%.

With `COc1ccc(NC(=O)CCc2c(C)nc3c(c2C)c(=O)n(C)c(=O)n3C)c(OC)c1`, the survival is 100%.

Consider `Cc1cccc(NC(=O)C2CCN(S(=O)(=O)c3cccc4nsnc34)CC2)c1`, for which the survival is 84%.

Regarding `O=C(CSc1cn(CC(=O)N2CCCCCC2)c2ccccc12)Nc1ccccc1F`, the survival was 77%.

`OCC#CCSc1nc2ccccc2s1`: the survival is 71%.

As to `CCOc1cc(C(=O)Nc2ccncc2)cc(OCC)c1OCC`, the survival is 94%.

With `COc1ccc(OC)c(NS(=O)(=O)c2ccc(-c3cc(C)no3)s2)c1`, the survival is 88%.

For `Cc1ccc(Sc2c(C)nn(C(C)(C)C)c2OC(=O)C(C)(C)C)cc1`, the survival is -10% (active).

For the compound `CC1=C(C(=O)NCc2cccc(F)c2)C2(CCCCCC2)OC1=O`, the survival is 55%.

In the case of `Cc1ccc(C)c(CN2C(=O)c3ccccc3S(=O)c3ccc(C(=O)N(C)Cc4ccccc4)cc32)c1` (stereo not drawn), the survival is 78%.

As to `Cc1ccc(C)c(NC(=O)CN2C(=O)c3cccnc3Oc3ccc(C)cc32)c1`, the survival is 80%.

On to `COc1cccc(C2Nc3ccccc3-c3nnc(SCc4ccccc4)nc3O2)c1OC` (stereo not drawn), for which the survival was 140%.

Consider `Cc1ccc(-n2ncc(C(=O)N3CCN(c4cccc(C)c4C)CC3)c2C2CCNCC2)c(C)c1`, for which the survival is 83%.

On to `Cc1nn(-c2ccc(N3CCCC3)nn2)c(C)c1CCC(=O)Nc1ccccc1`, for which the survival was 83%.

With `COc1ccc(OC)c(-c2cc(C(=O)NC(C)c3ccccc3)no2)c1` (stereo not drawn), the survival was -14% (active).

`CCn1c(C(=O)N2CCC(C(=O)N3CCN(c4ccc(OC)cc4)CC3)CC2)cc2sccc21`: the survival was 49% (active).

For `CCC(=O)Nc1ccc(C(=O)Nc2c[nH]c(=O)[nH]c2=O)cc1`, the survival is 85%.

With `COc1ccc(OC)c(CNC(=O)c2ccccc2NC(=O)c2nsc3ccccc23)c1`, the survival is 92%.

Consider `O=C(Cn1c(C(=O)N(Cc2ccco2)CC2CCCO2)cc2sccc21)c1ccccc1` (stereo not drawn), for which the survival was 68% (active).

As to `CC(C)C(NS(=O)(=O)c1ccc2c(c1)oc(=O)n2C)C(=O)NCCc1ccccc1` (stereo not drawn), the survival is 89%.

Regarding `COc1ccc(-n2nnc(C(=O)Nc3ccccc3F)c2N)cc1`, the survival was 68%.

As to `Cc1cc2[nH]c(=O)c(=O)[nH]c2cc1S(=O)(=O)Nc1ccc(OC(F)(F)F)cc1`, the survival was 67%.

As for `Cc1ccc(Nc2nc3ccccc3c3nncn23)cc1C`, the survival was -4% (active).

Regarding `CCOc1nc(-c2ccccc2)ccc1-c1noc(-c2ccc(C)cc2)n1`, the survival was 110%.

Regarding `COc1ccc(C(=O)Nc2nnc(S(=O)(=O)N3CCCCCC3)s2)cc1OC`, the survival was 80%.

As for `Cc1cc(NC(=O)C2CCCN(S(=O)(=O)c3ccc(Br)s3)C2)ccc1Br` (stereo not drawn), the survival is 68%.

Regarding `O=C1COc2ccccc2N1Cc1ccc(OC(F)(F)F)cc1`, the survival is 86%.

In the case of `Cc1cc(C)c2c(=O)cc(C(=O)Nc3sc4c(c3C(=O)NCc3cccnc3)CCCC4)oc2c1`, the survival is 68%.

Turning to `Cc1ccc(CCNC(=O)CCSCc2ccccc2F)cc1`, the survival is -4% (active).

Turning to `CC(C)c1ccc2c(c1)NC(c1ccncc1)=NC(c1cccs1)=N2`, the survival was 72%.

Regarding `Nc1nc(N)c(S(=O)(=O)c2ccccc2)c(Nc2ccccc2)n1`, the survival is 69%.

As for `COCCn1c(=NC(=O)c2ccc3c(c2)OCCO3)sc2cc(NC(C)=O)ccc21`, the survival was 94%.

As for `Cc1ccc(CSc2cn(CCNC(=O)c3cccs3)c3ccccc23)cc1`, the survival was 58%.

Regarding `FC(F)(F)c1cccc(Nc2nc3nonc3nc2Nc2ccc(Cl)cc2)c1`, the survival is -16% (active).

With `Cc1ccc2c(=O)cc(C(=O)Nc3cccc(Cl)c3C)oc2c1C`, the survival was 54%.

As to `CNC(=O)c1c(NC(=O)c2ccc(S(=O)(=O)N3CCC(C)CC3)cc2)sc2c1CCC2`, the survival is 131%.

`CCCCOc1ccc(C(=O)N2CCN(CCc3ccccn3)CC2)cc1`: the survival was 51%.

`CCCC(=O)Nc1cccc(-c2nc3cc(C)c(C)cc3o2)c1C`: the survival was 57%.

With `COc1cc(C(=O)Nc2cc(C)ccc2OCc2cc(=O)n3cc(C)sc3n2)cc(OC)c1OC`, the survival is 89%.

As for `CCOC(=O)c1cc2c(=O)n3ccccc3nc2n(CC2CCCO2)c1=NC(=O)c1cccc(C(F)(F)F)c1` (stereo not drawn), the survival is 97%.

`O=C(Cn1c(=O)oc2cc(S(=O)(=O)N3CCCCCC3)ccc21)Nc1ccc(F)cc1F`: the survival was 84%.

Turning to `CCCCNC(=O)c1cc2n(n1)CCCN(Cc1ccc(C)cc1)C2=O`, the survival is 32% (active).

For the compound `CCCCC(=O)Nc1nnc(S(=O)(=O)N(CC)c2cc(C)cc(C)c2)s1`, the survival was 66%.

As to `O=C(Cn1nc(-c2ccccc2)nc(Cc2ccccc2)c1=O)Nc1ccccc1`, the survival was 90%.

`CCOc1ccccc1NC(=O)c1sc2nc3n(c(=O)c2c1C)CCCCC3`: the survival is 45%.

Consider `CC(C)(C)c1ccc(OCC(=O)Nc2c(C(=O)c3ccc(F)cc3)oc3ccccc23)cc1`, for which the survival is 99%.

On to `Cc1ccc(NC(=O)CCCn2c(=O)c3cccn3c3cccnc32)cc1C`, for which the survival is 79%.

Consider `O=C(CSc1nccn1Cc1ccccc1)NCc1ccccc1Cl`, for which the survival was 92%.

Consider `Cc1ccc(-c2nc3nc(C)cc(Nc4ccccc4O)n3n2)cc1`, for which the survival is 75%.

On to `COc1ccc(-n2c(SCC(=O)N3CCC(C)CC3)nc3c([nH]c4ccccc43)c2=O)cc1`, for which the survival was 70%.

In the case of `Cc1ccccc1Nc1nnc(-c2ccc(C)c(S(=O)(=O)N3CCOCC3)c2)c2ccccc12`, the survival was 85%.

With `COc1c(Cl)cc(Cl)cc1C(=O)Nc1cccc2cccnc12`, the survival was 143%.

Regarding `CCOc1cc(C2C(C(=O)OC)=C(C)NC3=C2C(=O)c2ccccc23)ccc1O` (stereo not drawn), the survival was 31% (active).

For the compound `Cc1ccc(NC(=O)Cn2cc(C(=O)C3CCCCC3)c3ccccc32)c(C)c1`, the survival was 78%.

Regarding `CCc1ccc(CN(C(=O)c2nc(SC)ncc2Cl)C2CCS(=O)(=O)C2)cc1` (stereo not drawn), the survival is 71%.

As for `COc1cccc(-n2c(C)nc3c(cnn3-c3ccc(C)c(C)c3)c2=O)c1`, the survival was 50% (active).

For `O=S(=O)(c1ccc(Br)cc1)c1nc(-c2ccco2)oc1SCc1ccccc1Cl`, the survival was 149%.

Regarding `CCCCNC(=O)CSc1nc2cc3c(cc2c(=O)n1Cc1ccc(C(=O)NCCc2ccc(OC)c(OC)c2)cc1)OCO3`, the survival was 85%.

On to `COc1ccccc1CNS(=O)(=O)c1ccc(-c2cc(C(F)(F)F)on2)s1`, for which the survival was 102%.

In the case of `COc1ccc(NC(=O)Cn2cc(C#N)c3ccccc32)cc1`, the survival was 67%.

For `COc1ccccc1N1CCN(c2ncnc3c2c(-c2ccccc2)cn3-c2cccc(C)c2)CC1`, the survival was 70%.

On to `CC(=O)Nc1ccc(Nc2ncnc3c2c(-c2ccccc2)cn3-c2ccc(C)c(Cl)c2)cc1`, for which the survival was 68%.

As to `COc1ccc(OCC(=O)NCc2ccc3c(c2)CCN3C(=O)c2cccc(C)c2)cc1`, the survival is 82%.

As to `COc1ccc(O)c(C2Nc3ccccc3-n3c(-c4ccccc4)c4c(=O)n(C)c(=O)n(C)c4c32)c1` (stereo not drawn), the survival is 3% (active).

As for `COc1ccccc1CCNC(=O)Cc1c(C)c2ccc(O)cc2oc1=O`, the survival is 57%.

Regarding `OCc1nc2ccc(-c3ccc4nc(CO)[nH]c4c3)cc2[nH]1`, the survival is 51%.

In the case of `COc1cc2c(cc1OC)C(c1ccc(F)cc1)N(c1ccc(F)cc1)C(=O)C2` (stereo not drawn), the survival was 105%.

With `COC(=O)c1csc(N)n1`, the survival is 95%.

On to `Cc1ccc2c(=O)cc(C(=O)Nc3c(C(=O)Nc4cccc(Cl)c4)oc4ccccc34)oc2c1`, for which the survival is 36% (active).

For the compound `CC1CCC(NC(=O)c2cc3c(Cl)nc4ccccc4c3s2)CC1` (stereo not drawn), the survival was 87%.

Turning to `COC(=O)c1ccccc1NC(=O)c1cn2c3c(ccc(Cl)c3c1=O)OC(C)C2` (stereo not drawn), the survival is 84%.

Take `CC(C)c1ccc(NC(=O)C2CCN(S(=O)(=O)c3cccc4nsnc34)CC2)cc1`: the survival was 72%.

For `Cc1nn(-c2ccc(N3CCCCC3)nn2)c(C)c1CCC(=O)NCc1ccccc1`, the survival is 67%.

On to `COC(=O)c1sccc1S(=O)(=O)N(CC(=O)Nc1ccc(C)c(F)c1)c1ccc(C)c(C)c1`, for which the survival is 17% (active).

With `O=C(Nc1ccccn1)c1cccs1`, the survival is 109%.

Consider `Cc1cc(C)n(-c2nc(C)c(C)c(=O)n2CC(=O)Nc2cccc([N+](=O)[O-])c2)n1`, for which the survival was 52% (active).

For `CCn1c(SCC(=O)NC2CCCC2)nnc1-c1ccccc1`, the survival was 75%.

For the compound `Cc1ccc(NC(=O)c2nc(S(=O)(=O)Cc3ccc(F)cc3)ncc2Cl)cc1C`, the survival was 84%.

Consider `CC(C)NC(=O)C(c1ccccc1)N1Cc2ccccc2C1=O` (stereo not drawn), for which the survival was 101%.

As to `COc1ccc(N(C)C(=O)CCn2cnc3onc(-c4ccc(F)cc4)c3c2=O)c(OC)c1`, the survival is 92%.

Take `CCOC(=O)Cn1c(=O)n(C2CCCCC2)c2nc(-c3ccc(OCC)cc3)nc(C(N)=O)c21`: the survival was 86%.

As for `COc1ccc(-c2noc(CN(C(=O)Cc3ccc(C)cc3)C(C)C)n2)cc1`, the survival is 16% (active).

With `Cc1ccc(NC(=O)CSc2nc3ccccc3nc2N2CCOCC2)cc1`, the survival is 54%.

As to `O=C(CSc1nc(-c2ccc(F)cc2)cc(C(F)(F)F)n1)NCc1ccccc1`, the survival was 62%.

Take `COc1cccc(C(=O)Nc2nc3nc(C)c(C)c(=O)n3[nH]2)c1`: the survival is 104%.

Turning to `O=C(NCc1ccc2c(c1)CCN2C(=O)c1ccc(Cl)cc1)c1ccco1`, the survival is 80%.

Turning to `CN(C(=O)Nc1cn(C)c(=O)c2ccccc12)c1ccccc1`, the survival was -5% (active).

`COc1ccc(CNC(=O)C2CCN(S(=O)(=O)N3CCC(C)CC3)CC2)c(OC)c1`: the survival was 89%.
